Results published in PubChem BioAssay (Tox21).
Records with an inconclusive call do not appear. Calls of active or inactive are those of the source. Unless noted, the call rests on the fitted dose curve.

What was measured:
[1] = Nuclear factor erythroid 2-related factor 2/antioxidant responsive element (Nrf2/ARE) small molecule agonists: qHTS cell viability counter screen in human keratinocytes (AID 1919968; active means well fitted cell-killing curve with a large enough effect in the repeat runs; further: nearly all actives have a fitted effect of over 55% in size; further: potency means the concentration at half of the fitted maximal effect)
Summary of the method: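 Cells of the KeratinoSens line were plated at 1,500 per well and left for 5 h before compound transfer from DMSO stocks. After a 23 h incubation (37 C, 5% CO2), CellTiter-Fluor was added. Signal was taken as fluorescence intensity 1 h later.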

[2] = Nuclear factor erythroid 2-related factor 2/antioxidant responsive element (Nrf2/ARE) small molecule agonists: luciferase reporter gene qHTS assay in human keratinocytes (AID 1919969); further: nearly all actives have a fitted effect of over 35% in size; further: potency means the concentration at half of the fitted maximal effect
[3] = target: Gonadotropin-releasing hormone receptor (Homo sapiens) (UniProt P30968); test: Human gonadotropin-releasing hormone receptor (GnRHR) small molecule agonists, calcium flux assay in GnRHR-HEK293 cells (AID 1920063); further: nearly all actives have a fitted effect of over 35% in size
Sequence of Gonadotropin-releasing hormone receptor (Homo sapiens) (P30968 whole entry, looked up): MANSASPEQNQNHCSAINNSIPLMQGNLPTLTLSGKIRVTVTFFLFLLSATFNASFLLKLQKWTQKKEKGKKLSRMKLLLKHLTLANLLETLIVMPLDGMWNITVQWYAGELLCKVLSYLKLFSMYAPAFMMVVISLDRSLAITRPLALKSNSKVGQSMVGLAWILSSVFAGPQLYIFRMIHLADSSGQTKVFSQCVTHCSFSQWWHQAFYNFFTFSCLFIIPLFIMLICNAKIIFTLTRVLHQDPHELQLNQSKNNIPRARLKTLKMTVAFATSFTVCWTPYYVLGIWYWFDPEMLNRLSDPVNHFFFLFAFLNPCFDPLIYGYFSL
Summary of the method: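 Compounds dissolved in DMSO are pin-transferred onto dye-loaded GnRHR-HEK293 cells, which were seeded 18 h before at 37 C/5% CO2. Calcium signal is read as fluorescence intensity at 1 s intervals for 3 min.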

[4] = G protein-coupled receptor (GPCR) small molecule agonists, calcium flux assay: HEK293 wild type cell line counter screen (AID 1920065)
Summary of the method: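 Tox21 10K compounds, 15 concentrations each in triplicate, pin-transferred in DMSO onto dye-loaded cells; kinetic read at 480/540 nm for 3 min, 1 s intervals.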

[5] = p53 small molecule agonists, cell-based qHTS assay with human liver microsomes (AID 1963577)
Summary of the method: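 Compounds act here after metabolic activation: human liver microsomes and NADPH, both at 0.5 mg/mL final, were co-added to p53RE-bla cells. Incubation ran 16 h at 37 C, followed by LiveBLAzer detection.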

[6] = p53 small molecule agonists, cell-based qHTS assay with rat liver microsomes (AID 1963578)
Summary of the method: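 Read-out is beta-lactamase reporter fluorescence (LiveBLAzer, 2 h, room temperature, dark) in p53RE-bla cells treated 16 h at 37 C with compound, rat liver microsomes and NADPH, both 0.5 mg/mL final.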

[7] = p53 small molecule agonists, cell-based qHTS assay with human liver microsomes: qHTS cell viability counter screen (AID 1963579); further: nearly all actives have a fitted effect of over 45% in size; further: potency means the concentration at half of the fitted maximal effect
Summary of the method: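 Cells carrying the p53 response-element beta-lactamase reporter are treated for 16 h at 37 C with test compounds in the presence of human liver microsomes and NADPH (both 0.5 mg/mL final); ATP-based CellTiter-Glo luminescence then reports viability.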

[8] = p53 small molecule agonists, cell-based qHTS assay with rat liver microsomes: qHTS cell viability counter screen (AID 1963580); further: nearly all actives have a fitted effect of over 45% in size
Summary of the method: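 Cytotoxicity counter screen: intracellular ATP measured by CellTiter-Glo luminescence in the same wells as the beta-lactamase reporter read, on HCT-116 p53RE-bla cells exposed 16 h at 37 C to compounds with rat liver microsomes and NADPH, each 0.5 mg/mL final.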

[9] = p53 small molecule agonists, cell-based qHTS assay (AID 1963582; active means well fitted activation curve with a large enough effect in the signal ratio in the repeat runs, not every such curve was filed as active; the % refers to the signal ratio)
Summary of the method: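 16 h compound exposure (37 C) of p53 response element–bla cells, preceded by 5 h recovery at 37 C/5% CO2; read-out via LiveBLAzer B/G FRET substrate, 2 h RT, fluorescence intensity.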

[10] = cAMP Responsive Elements (CRE) small molecule agonists, cell-based qHTS assay (AID 1963590); further: potency means the concentration at half of the fitted maximal effect
Summary of the method: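 HEK 293T cells stably bearing CRE-bla were plated at 2,000 cells per well and rested 18 h. Compounds, positive controls or DMSO were added for 3 h at 37 C. LiveBLAzer B/G substrate was then loaded for 2 h at room temperature.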

[11] = cAMP Responsive Elements (CRE) small molecule antagonists, cell-based qHTS assay (AID 1963591; active means well fitted inhibition curve with a large enough effect in the signal ratio in the repeat runs, not every such curve was filed as active; the % refers to the signal ratio; further: potency means the concentration at half of the fitted maximal effect)
Summary of the method: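 First, CRE-bla HEK293T cells settled 18 h at 37 C. Next, compound and 0.25 uM final NKH477 were applied for 3 h. Last, LiveBLAzer B/G substrate was loaded for 2 h at room temperature.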

[12] = target: Beta-2 adrenergic receptor (Homo sapiens) (UniProt P07550); test: Adrenergic beta2 receptor (ADRB2) small molecule antagonists, cell-based qHTS assay (AID 1963592); further: series mostly up to about 92 µM; nearly all actives have a fitted effect of over 50% in size
Sequence of Beta-2 adrenergic receptor (Homo sapiens) (P07550 whole entry, looked up): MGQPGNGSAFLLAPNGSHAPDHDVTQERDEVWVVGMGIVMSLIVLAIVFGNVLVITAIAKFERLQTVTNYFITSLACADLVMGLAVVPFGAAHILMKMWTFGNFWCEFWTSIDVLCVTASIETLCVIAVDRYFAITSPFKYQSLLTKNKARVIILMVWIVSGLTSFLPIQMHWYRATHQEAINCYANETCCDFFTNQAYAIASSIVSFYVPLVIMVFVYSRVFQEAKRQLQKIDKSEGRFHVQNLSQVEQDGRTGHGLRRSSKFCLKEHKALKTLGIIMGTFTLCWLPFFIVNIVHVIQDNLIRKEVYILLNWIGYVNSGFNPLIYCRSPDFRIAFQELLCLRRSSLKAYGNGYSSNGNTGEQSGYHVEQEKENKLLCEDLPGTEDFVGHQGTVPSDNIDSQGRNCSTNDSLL
Summary of the method: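 Assay format: CHO-ADRB2 cells, 18-20hr seeding at 37C/5% CO2, then compound plus 1nM isoproterenol agonist mix for 0.5hr RT. Homogeneous time-resolved fluorescence cAMP detection after 1hr, expressed as 665/615 nm ratio.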

[13] = target: D(2) dopamine receptor (Homo sapiens) (UniProt P14416); test: Dopamine D2 receptor (DRD2) small molecule agonists, cell-based qHTS assay (AID 1963594); further: nearly all actives have a fitted effect of over 35% in size
Sequence of D(2) dopamine receptor (Homo sapiens) (P14416 whole entry, looked up): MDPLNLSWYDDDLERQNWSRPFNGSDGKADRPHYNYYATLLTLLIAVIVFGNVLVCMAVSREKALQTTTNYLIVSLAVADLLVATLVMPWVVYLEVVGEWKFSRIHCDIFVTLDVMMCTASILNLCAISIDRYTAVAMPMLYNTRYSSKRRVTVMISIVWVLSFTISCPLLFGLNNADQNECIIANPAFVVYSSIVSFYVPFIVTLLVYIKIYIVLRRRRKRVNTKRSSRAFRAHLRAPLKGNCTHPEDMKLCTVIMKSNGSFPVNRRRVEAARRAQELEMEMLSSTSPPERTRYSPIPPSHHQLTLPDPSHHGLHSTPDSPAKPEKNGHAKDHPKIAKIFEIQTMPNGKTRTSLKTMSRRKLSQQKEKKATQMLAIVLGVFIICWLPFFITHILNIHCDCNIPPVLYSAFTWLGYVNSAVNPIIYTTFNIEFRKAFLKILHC
Summary of the method: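 HEK293 cells stably expressing human DRD2, pre-treated with PDE inhibitor Ro20-1724 (0.1 mM final) and compound 10 min at room temperature, then stimulated with NKH477 (200nM […]) for 30 min. cAMP read by HTRF (665/620 nm).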

[14] = target: D(2) dopamine receptor (Homo sapiens) (UniProt P14416); test: Dopamine D2 receptor (DRD2) small molecule antagonists, cell-based qHTS assay (AID 1963595; active means well fitted inhibition curve with a large enough effect in the signal ratio in the repeat runs, with a control signal flat; the % refers to the signal ratio)
Summary of the method: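 Human DRD2 antagonist qHTS measuring cAMP by HTRF. The cells are exposed to compound for 10 min, then to NKH477 (200 nM) and quinpirole (12 nM) for 30 min at RT, with Ro20-1724 (0.1 mM) present throughout.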

[15] = p53 small molecule agonists, cell-based qHTS assay: qHTS cell viability counter screen (AID 1963581); further: nearly all actives have a fitted effect of over 45% in size
Summary of the method: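 ATP content measured by luminescence in HCT-116 p53RE-bla cells treated 16 h at 37 C, same wells as the reporter screen.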

[16] = target: 5-hydroxytryptamine receptor 2A (Homo sapiens) (UniProt P28223); test: 5-hydroxytryptamine receptor 2A (HTR2A) small molecule antagonists, cell-based qHTS assay (AID 1963586); further: nearly all actives have a fitted effect of over 45% in size; further: potency means the concentration at half of the fitted maximal effect
Sequence of 5-hydroxytryptamine receptor 2A (Homo sapiens) (P28223 whole entry, looked up): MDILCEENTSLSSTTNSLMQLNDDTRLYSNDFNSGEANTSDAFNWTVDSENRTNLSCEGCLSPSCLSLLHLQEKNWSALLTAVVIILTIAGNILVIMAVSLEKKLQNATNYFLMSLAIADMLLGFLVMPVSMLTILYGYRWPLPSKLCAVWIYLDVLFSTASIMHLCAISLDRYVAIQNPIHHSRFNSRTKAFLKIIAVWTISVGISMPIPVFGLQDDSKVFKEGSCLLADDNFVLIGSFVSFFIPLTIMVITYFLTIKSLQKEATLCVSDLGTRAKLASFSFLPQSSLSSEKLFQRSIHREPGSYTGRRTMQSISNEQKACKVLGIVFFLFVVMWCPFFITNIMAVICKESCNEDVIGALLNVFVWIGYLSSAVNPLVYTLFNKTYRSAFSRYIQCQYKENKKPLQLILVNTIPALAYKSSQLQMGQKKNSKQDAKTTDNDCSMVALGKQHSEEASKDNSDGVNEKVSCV
Summary of the method: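 CHO cells stably expressing human HTR2A were plated for 18 h at 37 C, then loaded with calcium dye for 1 h. Compounds were preincubated 5 min at room temperature before DOI (4 nM solution) was added. Kinetic fluorescence was read for 3 min.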

[17] = target: Muscarinic acetylcholine receptor M1 (Homo sapiens) (UniProt P11229); test: Cholinergic receptor muscarinic 1 (CHRM1) small molecule antagonists, cell-based qHTS assay (AID 1963588); further: nearly all actives have a fitted effect of over 40% in size
Sequence of Muscarinic acetylcholine receptor M1 (Homo sapiens) (P11229 whole entry, looked up): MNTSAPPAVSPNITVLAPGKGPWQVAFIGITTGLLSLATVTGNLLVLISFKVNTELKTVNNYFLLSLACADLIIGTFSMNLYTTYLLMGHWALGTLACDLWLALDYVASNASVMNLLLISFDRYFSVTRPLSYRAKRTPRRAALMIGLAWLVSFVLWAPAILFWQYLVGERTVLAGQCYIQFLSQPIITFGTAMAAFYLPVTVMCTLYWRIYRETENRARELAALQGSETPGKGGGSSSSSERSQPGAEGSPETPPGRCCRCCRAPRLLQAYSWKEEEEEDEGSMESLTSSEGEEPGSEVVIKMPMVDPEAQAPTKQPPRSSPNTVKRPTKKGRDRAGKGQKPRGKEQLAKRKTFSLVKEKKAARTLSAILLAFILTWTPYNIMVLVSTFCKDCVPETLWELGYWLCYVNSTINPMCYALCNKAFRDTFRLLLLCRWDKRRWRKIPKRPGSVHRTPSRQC
Summary of the method: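 Compounds were tested at 15 concentrations in three independent runs. Dye-loaded CHRM1-CHO cells were exposed 5 min at room temperature before stimulation by acetylcholine added at 50nM. Intracellular calcium was read kinetically on FDSS for 3 min.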

[18] = target: Muscarinic acetylcholine receptor M1 (Homo sapiens) (UniProt P11229); test: Cholinergic receptor muscarinic 1 (CHRM1) small molecule agonists, cell-based qHTS assay (AID 1963589); further: nearly all actives have a fitted effect of over 35% in size
Summary of the method: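 Homogeneous fluorescence calcium flux, agonist mode. Human M1-expressing CHO cells; compound dosed at 15 concentrations, three independent runs; signal sampled every 1 sec.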

[19] = target: 5-hydroxytryptamine receptor 2A (Homo sapiens) (UniProt P28223); test: 5-hydroxytryptamine receptor 2A (HTR2A) small molecule agonists, cell-based qHTS assay (AID 1963587); further: nearly all actives have a fitted effect of over 30% in size
Summary of the method: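 CHO cells stably expressing human HTR2A, plated 18 h, loaded with calcium dye 1 h at 37 C. Agonist mode: compounds added and intracellular calcium fluorescence recorded kinetically for 2 min at 1 sec intervals.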

[20] = target: Beta-2 adrenergic receptor (Homo sapiens) (UniProt P07550); test: Adrenergic beta2 receptor (ADRB2) small molecule agonists, cell-based qHTS assay (AID 1963593);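 further: CHO cells stably overexpressing human ADRB2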
Summary of the method: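 CHO cells stably over-expressing ADRB2 were plated overnight at 37C, then dosed with compounds plus a stimulation mix containing 100uM IBMX and 25uM Ro-20-1724 for 0.5hr at room temperature. cAMP was measured by HTRF competition, 1hr.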
On the % scale 0 is the no-effect control and ±100 the full control effect.

CC(=O)CCCCn1c(=O)c2c(ncn2C)n(C)c1=O
inactive: Potency [1] | Potency [2] | Potency [3] | outcome [4] | Potency [5] | Potency [6] | Potency [7] | Potency [8] | Potency [9] | Potency [10] | Potency [11] | Potency [12] | Potency [13] | Potency [14]

N#Cc1ccc(C/C(=N/NC(=O)Nc2ccc(OC(F)(F)F)cc2)c2cccc(C(F)(F)F)c2)cc1
inactive: Potency [1] | Potency [2] | Potency [3] | outcome [4] | Potency [5] | Potency [6] | Potency [8] | Potency [15] | Potency [16] | Potency [17] | Potency [11] | Potency [12] | Potency [13] | Potency [14]

CCOc1ccc([N+](=O)[O-])cc1
inactive: Potency [2] | Potency [3] | outcome [4] | Potency [5] | Potency [6] | Potency [17] | Potency [18] | Potency [10] | Potency [12] | Potency [13]
active: Potency [1] 62 µM | Potency [7] 41.4 µM | Potency [11] 55.3 µM

CC(C(=O)O)c1ccc(C(=O)c2ccccc2)s1 (stereo not drawn)
inactive: Potency [1] | Potency [2] | Potency [3] | outcome [4] | Potency [5] | Potency [6] | Potency [7] | Potency [15] | Potency [16] | Potency [19] | Potency [17] | Potency [18] | Potency [12] | Potency [20] | Potency [13]

C=C(C)C(=O)OCCN(CC)CC
inactive: Potency [1] | Potency [2] | Potency [3] | outcome [4] | Potency [5] | Potency [6] | Potency [7] | Potency [8] | Potency [9] | Potency [19] | Potency [17] | Potency [18] | Potency [10] | Potency [11] | Potency [12] | Potency [13] | Potency [14]

C=C1C(CCl)(CCl)C2(Cl)C(Cl)C(Cl)C1(Cl)C2(Cl)Cl (stereo not drawn)
active: Potency [1] 38.1 µM | Potency [2] 15.2 µM
inactive: Potency [3] | outcome [4] | Potency [5] | Potency [6] | Potency [8] | Potency [16] | Potency [19] | Potency [18] | Potency [20] | Potency [13]

C=C(C)C(=O)OCCCC
inactive: Potency [1] | Potency [2] | Potency [3] | outcome [4] | Potency [5] | Potency [6] | Potency [7] | Potency [8] | Potency [9] | Potency [16] | Potency [19] | Potency [17] | Potency [18] | Potency [10] | Potency [11] | Potency [12] | Potency [20] | Potency [13] | Potency [14]

N[C@@H](COP(=O)(O)O)C(=O)O
inactive: activity change, negative = cytotoxicity [1] 7.74% [at 19 µM] | activity, positive = activation [2] 0.218% [at 19 µM] | activity change [3] 0.11% [at 11.8 µM, stronger effect = higher value] | activation [4] -0.0564% [at 11.8 µM] | activation [5] -0.646% [at 13.5 µM] | activation [6] -0.0703% [at 13.6 µM] | activity change, negative = cytotoxicity [7] -1.17% [at 13.5 µM] | activity change, negative = cytotoxicity [8] 4.54% [at 13.5 µM] | activation [9] 1.58% [at 13.5 µM] | activity, negative = inhibition [16] -2.49% [at 12.7 µM] | activation [19] -9.17% [at 15.9 µM] | activity, negative = inhibition [17] 5.54% [at 12.6 µM] | activation [18] 11.1% [at 15.8 µM] | activation [10] -0.511% [at 19 µM] | activity change, negative = inhibition [11] -18.4% [at 18.9 µM] | activity change, negative = inhibition [12] 3.41% [at 19 µM] | activation [13] -3.09% [at 19 µM] | activity change, negative = inhibition [14] -1.71% [at 18.9 µM]

CC=C(Cl)Cl
inactive: Potency [1] | Potency [2] | Potency [3] | outcome [4] | Potency [5] | Potency [6] | Potency [8] | Potency [9] | Potency [19] | Potency [18] | Potency [11] | Potency [12] | Potency [13] | Potency [14]

OCCN(CCO)CCN(CCO)CCO
inactive: Potency [1] | Potency [2] | Potency [3] | outcome [4] | Potency [5] | Potency [6] | Potency [7] | Potency [15] | Potency [9] | Potency [16] | Potency [19] | Potency [17] | Potency [18] | Potency [10] | Potency [11] | Potency [12]

Clc1ccnc(Cl)n1
inactive: Potency [1] | Potency [3] | outcome [4] | Potency [5] | Potency [6] | Potency [7] | Potency [15] | Potency [9] | Potency [19] | Potency [17] | Potency [18] | Potency [11] | Potency [12] | Potency [13] | Potency [14]
active: Potency [2] 69.6 µM

Clc1cc(Cl)c(-c2c(Cl)c(Cl)cc(Cl)c2Cl)cc1Cl
inactive: Potency [1] | Potency [2] | Potency [3] | outcome [4] | Potency [5] | Potency [6] | Potency [7] | Potency [8] | Potency [9] | Potency [16] | Potency [19] | Potency [17] | Potency [18] | Potency [10] | Potency [11] | Potency [13] | Potency [14]

CCNS(=O)(=O)c1ccc(C)cc1
inactive: Potency [1] | Potency [2] | Potency [3] | outcome [4] | Potency [5] | Potency [6] | Potency [7] | Potency [8] | Potency [9] | Potency [16] | Potency [17] | Potency [18] | Potency [10] | Potency [11] | Potency [12] | Potency [20] | Potency [13] | Potency [14]

CCCC(=O)OCOC(=O)C1=C(C)NC(C)=C(C(=O)OC)C1c1cccc(Cl)c1Cl (stereo not drawn)
inactive: Potency [1] | Potency [2] | Potency [3] | outcome [4] | Potency [5] | Potency [6] | Potency [7] | Potency [8] | Potency [9] | Potency [16] | Potency [19] | Potency [17] | Potency [18] | Potency [10] | Potency [11] | Potency [12] | Potency [13]

CN1CCCC(n2nc(Cc3ccc(Cl)cc3)c3ccccc3c2=O)CC1 (stereo not drawn)
inactive: Potency [1] | Potency [2] | Potency [3] | outcome [4] | Potency [5] | Potency [6] | Potency [7] | Potency [8] | Potency [9] | Potency [19] | Potency [18] | Potency [13]
active: Potency [16] 0.46 µM

Nc1nc(Cl)nc2c1ncn2[C@@H]1O[C@H](CO)[C@@H](O)[C@@H]1F
active: Potency [10] 29.8 µM
inactive: Potency [1] | Potency [2] | Potency [3] | outcome [4] | Potency [5] | Potency [6] | Potency [7] | Potency [15] | Potency [16] | Potency [19] | Potency [17] | Potency [18] | Potency [11] | Potency [14]
